Measured values reported in PubChem BioAssay (NCATS).
“And” between values parts separate entries of the source, which are not always exact repeats. Identical values can stand only once. Inconclusive results are not listed. A call without a number means that no potency is given here. A number with no mark means an inactive call. The source made the active and inactive calls. The call rests on the fitted dose curve; in most records, active means well fitted cell-killing curve with a large enough effect; inconclusive means small, poorly fitted or top-dose-only effect, or effect the other way; inactive means no such curve, though single readings can be large or run the other way.

What was measured:
[1] = Viability qHTS for spleen associated tyrosine kinase inhibitor (SYKi) naive MV4-11 cells (AID 1963823); further: nearly all actives have a fitted effect of over 40% in size
In short: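 Luminescence from CellTiter-Glo, developed 10 min at room temperature, gave viability of MV4-11 cells never exposed to SYK inhibitor. Cells (500/well) had been incubated with compounds for 72 hr under standard culture conditions.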

[2] = Viability qHTS for spleen associated tyrosine kinase inhibitor (SYKi) drug resistant MV4-11 cells (AID 1963824); further: nearly all actives have a fitted effect of over 35% in size
In short: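 SYK inhibitor-resistant MV4-11 AML cells, 500 per well, added to predispensed compounds and incubated 72 hr at 37 C, 5% CO2. Viability measured by CellTiter-Glo luminescence after 10 min at room temperature.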
Potency means the concentration at half of the fitted maximal effect.

Row | Structure (SMILES) | Potency [1] | Potency [2] | viability (% of control) [1] | viability, % of control [2]
1 | O=C(O)COCCN1CCN([C@H](c2ccccc2)c2ccc(Cl)cc2)CC1 | inactive | inactive | – | –
2 | Nc1nc(Nc2ccc3c(c2)CCC(N2CCCC2)CC3)nn1-c1cc2c(nn1)-c1ccccc1CCC2 (stereo not drawn) | 0.231 µM (active) | 0.366 µM (active) | – | –
3 | CC1(C)CC[C@]2(C(=O)O)[C@H](O)C[C@]3(C)C(=CCC4[C@@]5(C)CC[C@H](O[C@@H]6OC[C@@H](O)[C@H](O)[C@H]6O)[C@@](C)(C(=O)O)C5CC[C@]43C)[C@@H]2C1 (stereo partly drawn) | inactive | inactive | – | –
4 | CN1[C@@H]2CC[C@H]1CC(OC(=O)C(CO)c1ccccc1)C2 (stereo partly drawn) | inactive | inactive | – | –
5 | C=CC(C)(O)CC/C=C(\C)C(=O)OC1C(O)C(CO)OC(OC(=O)C23CCC(C)(C)CC2C2=CCC4C5(C)CCC(OC6OC(COC7OCC(OC(C)=O)C(O)C7OC7OC(COC(C)=O)C(O)C(O)C7OC(C)=O)C(O)C(O)C6OC6OCC(O)C(O)C6O)C(C)(C)C5CCC4(C)C2(C)C(O)C3O)C1OC1OCC(OC2OCC(O)C(OC3OCC(O)C(O)C3O)C2O)C(O)C1O (stereo not drawn) | 0.631 µM (active) | 1.78 µM (active) | – | –
6 | COC1CC(O[C@H]2CC[C@]3(C)C4CC[C@@]5(C)C(=O)[C@]4(CC[C@@H]3C2)CC[C@@H]5C2=CC(=O)OC2)OC(C)C1OC1OC(COC2OC(CO)C(O)C(O)C2O)C(O)C(O)C1O (stereo partly drawn) | 1.1 µM (active) | 1.23 µM (active) | – | –
7 | Cc1cc(C(=O)N2Cc3cnn(C)c3Nc3ccccc32)ccc1CNC(=O)N1CCC[C@H]1C(=S)N1CCCN(C)CC1 | inactive | inactive | – | –
8 | CC(C(=O)O)C1CCC2(C)C3C(=O)C=C4C(CCC(=O)C4(C)C)C3(C)CCC12C (stereo not drawn) | inactive | inactive | – | –
9 | C[C@@H]1O[C@@H](O[C@H]2[C@H](O[C@H]3[C@H](O[C@H]4CC[C@@]5(C)C(CC[C@]6(C)C5CC=C5[C@@H]7CC(C)(C)CC(=O)[C@]7(C)CC[C@]56C)[C@@]4(C)CO)O[C@H](C(=O)O)[C@@H](O)[C@@H]3O)O[C@H](CO)[C@H](O)[C@@H]2O)[C@H](O)[C@H](O)[C@H]1O (stereo partly drawn) | – | – | 81.7% [at 9.25 µM] | 68.7% [at 9.25 µM]
10 | CC(=O)N[C@H]1[C@H](O[C@H]2CC[C@@]3(C)C(CC[C@]4(C)C3CC=C3[C@@H]5CC(C)(C)CC[C@]5(C(=O)OC5OCC(O)C(O)C5O)CC[C@]34C)C2(C)C)O[C@H](COC2OC(C)C(O)C(OC3OC(C)C(O)C(O)C3O)C2O)[C@@H](O)[C@@H]1O (stereo partly drawn) | – | – | 83.4% [at 9.25 µM] | 87% [at 9.25 µM]
11 | C=C1C(=O)O[C@H]2[C@H]1[C@@H](OC(=O)/C(C)=C\C)C[C@]1(C)O[C@@H]1[C@H]1O[C@H]1C(=C)[C@H]2O | 8.05 µM (active) | 3.6 µM (active) | – | –
12 | O=C1NC(Cc2ccc(O)cc2)C(=O)N2CCCC12 (stereo not drawn) | inactive | inactive | – | –
13 | C=C(C(=O)O[C@H]1C/C(C)=C/CC/C(CO)=C/[C@H]2OC(=O)C(=C)[C@H]12)C(O)CO (stereo partly drawn) | 2.02 µM (active) | 0.904 µM (active) | – | –
14 | Nc1cc(C(F)(F)F)ccc1S | 21.1 µM (active) | 23.7 µM (active) | – | –
15 | C=CC(=O)N1CCCC(n2nc(-c3ccc(Oc4ccccc4)cc3)c3c(N)ncnc32)C1 (stereo not drawn) | 0.58 µM (active) | 1.16 µM (active) | – | –
16 | CNC(=O)[C@@H](c1ccccc1)N1CCc2cc(OC)c(OC)cc2[C@@H]1CCc1ccc(C(F)(F)F)cc1 | 20.6 µM (active) | 20.6 µM (active) | – | –
17 | CCOC(=O)[C@H](CCc1ccccc1)N[C@@H](C)C(=O)N1C2CCCCC2C[C@H]1C(=O)O (stereo partly drawn) | 16.4 µM (active) | 6.51 µM (active) | – | –
18 | Nc1ccc(S(=O)(=O)Nc2nccs2)cc1 | inactive | inactive | – | –
19 | CCC(NC(=O)CC(NC(=O)C(CO)NC(=O)C(CC)NC(=O)c1ccc[nH]1)c1ccccc1)C(=O)O (stereo not drawn) | inactive | inactive | – | –
20 | O=C(Nc1ccn(Cc2c(F)cccc2C(F)(F)F)n1)c1c(F)cccc1F | – | – | 72.8% [at 9.25 µM] | 91.5% [at 9.25 µM]
21 | C/C=C/[C@@H]1C=C[C@@H]2C[C@H](C)CC[C@H]2[C@]1(C)/C(O)=C1/C(=O)[C@@H](CO)N(C)C1=O | 14.3 µM (active) | 16.1 µM (active) | – | –
22 | O=C(NN1CCCCC1)c1nn(-c2ccc(Cl)cc2Cl)c(-c2ccc(C#Cc3ccc(C(F)(F)F)cc3)s2)c1CNS(=O)(=O)N1CCCC1 | inactive | inactive | – | –
23 | CC(C)CC(c1c(O)c(C=O)c(O)c(C=O)c1O)C1CCC(C)(O)C2CC(C(C)(C)O)CCC12C (stereo not drawn) | inactive | inactive | – | –
24 | CC(C)=CCC[C@](C)(O[C@@H]1O[C@H](CO[C@@H]2OC[C@@H](O)[C@H](O)[C@H]2O)[C@@H](O)[C@H](O)[C@H]1O)[C@H]1CC[C@]2(C)[C@@H]1[C@H](O)C[C@@H]1[C@@]3(C)CC[C@H](O[C@@H]4O[C@H](CO)[C@@H](O)[C@H](O)[C@H]4O[C@@H]4O[C@H](CO)[C@@H](O)[C@H](O)[C@H]4O)C(C)(C)[C@@H]3CC[C@]12C | inactive | inactive | – | –
25 | CN1CCN(c2cccc(Nc3nc4c(-c5ccc(S(C)(=O)=O)cc5)cccn4n3)c2)CC1 | 146 nM (active) and 132 nM (active) | 130 nM (active) and 296 nM (active) | – | –
26 | O=C(N/N=C/c1ccccc1O)c1ccncc1 | 0.944 µM (active) | 0.75 µM (active) | – | –
27 | C/C=C/C1=CC2=C(CO1)C(=O)C(C)(O)C(OC(=O)c1c(C)cc(OC)cc1O)C2 (stereo not drawn) | 6.4 µM (active) | 4.04 µM (active) | – | –

Row | Structure (SMILES) | Potency [1] | Potency [2] | viability (% of control) [1] | viability, % of control [2]
28 | C=C[C@@]12COC(=O)C(=C)[C@@H]1[C@@H](O)[C@H](C(=C)C(=O)OC)[C@@H](O)C2 | inactive | inactive | – | –
29 | CC1=CC2=C(C)C(=O)C(C)(O)C(O)C2CO1 (stereo not drawn) | inactive | inactive | – | –
30 | CC(=O)C12OC(C)(C)OC1CC1C3CCC4=CC(=O)C=CC4(C)C3(F)C(O)CC12C (stereo not drawn) | inactive | inactive | – | –
31 | CC(CO)C1CCC2(C)CC3C(CO)CC(O)C3C(C)(O)C/C=C/12 (stereo not drawn) | inactive | inactive | – | –
32 | CCN1CCN(C(=O)N[C@@H](C(=O)N[C@@H]2C(=O)N3[C@@H]2SC(C)(C)[C@@H]3C(=O)O)c2ccccc2)C(=O)C1=O | inactive | inactive | – | –
33 | Cc1cc(C)c(S(=O)(=O)N(Cc2ccc(-c3cccc(S(C)(=O)=O)c3)cc2)Cc2ccc(C(F)(F)F)o2)c(C)c1 | inactive | 0.0461 µM (active) | – | –
34 | CC12CC(c3ccoc3)OC(=O)C1CCC1(C)C2CCC(O)C1(C)O (stereo not drawn) | inactive | inactive | – | –
35 | O=C(O)C(O[C@@H]1O[C@H](CO[C@@H]2O[C@H](CO)[C@@H](O)[C@H](O)[C@H]2O)[C@@H](O)[C@H](O)[C@H]1O)c1ccccc1 (stereo partly drawn) | inactive | inactive | – | –
36 | Cc1occc(=O)c1O[C@@H]1O[C@H](COC(=O)CC(C)(O)CC(=O)O)[C@@H](O)[C@H](O)[C@H]1O (stereo partly drawn) | inactive | inactive | – | –
37 | CCNC(=O)Nc1ccc(-c2nc3c(c(N4CCOC[C@H]4C)n2)CCN(C2COC2)C3)cc1 | 0.461 µM (active) | 0.82 µM (active) | – | –
38 | C[C@@H]1CC2OC(=O)C3=C2C(CCC3O)[C@@]12C[C@@H](c1ccoc1)OC2=O (stereo partly drawn) | inactive | inactive | – | –
39 | CCOC(=O)C(CCc1ccccc1)NC(C)C(=O)N1C(=O)N(C)CC1C(=O)O (stereo not drawn) | inactive | inactive | – | –
40 | C=C1C(=O)O[C@@H]2[C@H]1CC[C@H](C)C(CCC(=O)O)C2(C)O (stereo partly drawn) | 5.8 µM (active) | 2.31 µM (active) | – | –
41 | CC1CCC2(NC1)OC1C(O)C3C4CCC5CC(O[C@@H]6O[C@H](CO)[C@@H](O)[C@H](O)[C@H]6O[C@@H]6O[C@@H](C)[C@H](O)[C@@H](O)[C@H]6O)CCC5(C)C4CCC3(C)C1C2C (stereo partly drawn) | inactive | inactive | – | –
42 | Cc1cc(N2CCCCC2)nc2ccccc12 | inactive | inactive | – | –
43 | N=c1nc2n(cc1F)C1OC(CO)C(O)C1O2 (stereo not drawn) | 1.64 µM (active) | 2.59 µM (active) | – | –
44 | CC1CCC2C(C)(C)CC(C)(CO)C2(O)C1C(=O)O (stereo not drawn) | inactive | inactive | – | –
45 | COC(=O)C1=CO[C@@H](O[C@@H]2O[C@H](CO)[C@@H](O)[C@H](O)[C@H]2O)C2C1CC(O)C2C (stereo partly drawn) | inactive | inactive | – | –
46 | O=C(/C=C/c1ccc(O)cc1)c1ccc(O)cc1O | 18.6 µM (active) | 11.8 µM (active) | – | –
47 | CC(O)CCC1C(CO[C@@H]2O[C@H](CO)[C@@H](O)[C@H](O)[C@H]2O)CC(O)CC1(C)C (stereo partly drawn) | inactive | inactive | – | –
48 | C/C=C(\C)C(=O)OCC1OC(OC2OC(COC(=O)/C(C)=C/C)C(OC3OC(CO)C(OC(=O)/C(C)=C/C)C(OC(=O)/C(C)=C/C)C3O)C(O)C2O)C(O)C(O)C1OC1OC(CO)C(OC(=O)/C(C)=C/C)C(OC(=O)/C(C)=C/C)C1O (stereo not drawn) | – | – | 65% [at 9.25 µM] | 58.7% [at 9.25 µM]
49 | CN(C)CC(c1ccc(O)cc1)C1(O)CCCCC1 (stereo not drawn) | inactive | inactive | – | –
50 | O=C(CCc1ccccc1)c1c(O)c([C@@H]2O[C@H](CO)[C@@H](O)[C@H](O)[C@H]2O)c(O)c([C@@H]2O[C@H](CO)[C@@H](O)[C@H](O)[C@H]2O)c1O | inactive | inactive | – | –
51 | C1CCN2CC3C[C@@H](CN4CCCC[C@@H]34)[C@H]2C1 | inactive | inactive | – | –
52 | C=C1C(=O)O[C@@H]2C[C@@]3(C)CCC[C@H](C)C3=C[C@H]12 | 13 µM (active) | 7.31 µM (active) | – | –
53 | COc1ccc(/C=C/C(=O)O[C@H]2[C@H](O[C@H]3[C@@H]4C=CO[C@@H](O[C@@H]5O[C@H](CO)[C@@H](O)[C@H](O)[C@H]5O)[C@@H]4[C@@]4(CO)O[C@@H]34)O[C@@H](C)[C@H](O)[C@H]2OC(C)=O)cc1 | inactive | inactive | – | –
54 | CC1(C)CC[C@]2(C(=O)O[C@@H]3O[C@H](CO)[C@@H](O)[C@H](O)[C@H]3O)CC[C@]3(C)C(=CCC4[C@@]5(C)CC[C@H](O[C@@H]6O[C@H](C(=O)O)[C@@H](O[C@@H]7O[C@H](CO)[C@@H](O)[C@H](O)[C@H]7O)[C@H](O)[C@H]6O)C(C)(C)C5CC[C@]43C)C2C1 (stereo partly drawn) | – | – | 78.7% [at 9.25 µM] | 88% [at 9.25 µM]
